# Data as given in PubChem BioAssay.
# Activity calls are given as the source filed them.
# How the values were obtained:
# [1] = test system: Human papillomavirus type 1a protein E7 (residues 44-93); test: small molecules binding HPV E7 44-93 – biochemical, small-molecule microarray, residues 44-93, 635 nm fluorescence, primary screen (AID 1108); details: fluorescence 635 nm, higher = more signal;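 note: E7 fragment applied at 1 µg/mL in TBST for 1 h at 4 C; score combines spot fluorescence with its signal to noise ratio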
# [2] = hepatitis C replication reporter changes, two-sided – Huh7 cells, luciferase reporter, HCV replication inhibitor project, primary screen (AID 1109); details: Huh7 HCV replicon luciferase reporter, 48 h; higher = more signal;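 note: huh7 hepatoma cells harbouring a luciferase neomycin HCV replicon reporter; luciferase luminescence as measure of HCV replicon replication; test concentration not given here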
# [3] = molecular target: Left-right determination factor 2 (Homo sapiens) (UniProt O00292); test: small molecules binding LEFTY2 protein – biochemical, small-molecule microarray, 635 nm fluorescence scan, primary screen (AID 1110); details: higher = more signal
# Left-right determination factor 2 (Homo sapiens), sequence (O00292 whole entry, looked up): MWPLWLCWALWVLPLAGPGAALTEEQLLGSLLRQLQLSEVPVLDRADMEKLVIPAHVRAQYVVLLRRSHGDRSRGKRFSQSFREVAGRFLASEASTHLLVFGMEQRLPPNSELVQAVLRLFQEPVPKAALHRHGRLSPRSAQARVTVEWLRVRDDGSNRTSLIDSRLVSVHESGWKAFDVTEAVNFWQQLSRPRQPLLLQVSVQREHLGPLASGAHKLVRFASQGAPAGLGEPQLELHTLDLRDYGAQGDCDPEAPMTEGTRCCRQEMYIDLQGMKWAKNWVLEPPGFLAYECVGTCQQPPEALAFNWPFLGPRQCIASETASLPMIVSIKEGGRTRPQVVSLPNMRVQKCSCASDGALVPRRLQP
# [4] = molecular target: Calmodulin-1 (Homo sapiens) (UniProt P0DP23); test: small molecules binding calmodulin-1 with EGTA – biochemical, small-molecule microarray, Cy5-labelled CALM1, profiling panel (AID 1111); details: Cy5-CALM1 binding fluorescence, higher = more signal;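 note: labelled calmodulin applied in Tris saline Tween buffer holding calcium plus EGTA and DTT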
# [5] = molecular target: Calmodulin-1 (Homo sapiens) (UniProt P0DP23); test: small molecules binding Ca-loaded calmodulin-1 – biochemical, small-molecule microarray, Cy5-labelled CALM1, plus calcium, artefact control for SMM control-protein annotation, profiling panel (AID 1112); details: Cy5-CALM1 binding fluorescence, higher = more signal;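 note: score merges spot fluorescence with signal to noise from triplicate slides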
# [6] = probe aWnt5a binding to arrayed compounds – biochemical, biotinylated probe, 635/667 nm fluorescence, primary screen (AID 1113); details: small-molecule microarray, higher = more signal;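 note: score merges 667 nm fluorescence intensity with signal-to-noise per printed feature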
# [7] = probe aShh binding to arrayed compounds – biochemical, biotinylated probe, 635/667 nm fluorescence, primary screen (AID 1114); details: small-molecule microarray, higher = more signal;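 note: probe is biotin-labelled aShh protein from a stem cell growth factor screen; measures binding of labelled protein to compounds printed on the slide; score merges feature fluorescence at 667 nm with signal-to-noise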
# [8] = probe aNog binding to arrayed compounds – biochemical, biotinylated probe, 635/667 nm fluorescence, primary screen (AID 1115); details: small-molecule microarray, higher = more signal;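 note: probe is biotinylated aNog protein used at 0.15 µg/mL for 1 h at 4 C; z-score combines 667 nm fluorescence of each spot with its signal to noise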
# [9] = molecular target: Torsin-1A-interacting protein 1 (Homo sapiens) (UniProt Q5JTV8); test: compound microarray binding of lysate hLAP1 – cell lysate, small-molecule microarray, COS7 lysate, 635/667 nm fluorescence, primary screen (AID 1116); details: 635 nm fluorescence, higher = more signal
# Torsin-1A-interacting protein 1 (Homo sapiens), sequence (Q5JTV8 whole entry, looked up): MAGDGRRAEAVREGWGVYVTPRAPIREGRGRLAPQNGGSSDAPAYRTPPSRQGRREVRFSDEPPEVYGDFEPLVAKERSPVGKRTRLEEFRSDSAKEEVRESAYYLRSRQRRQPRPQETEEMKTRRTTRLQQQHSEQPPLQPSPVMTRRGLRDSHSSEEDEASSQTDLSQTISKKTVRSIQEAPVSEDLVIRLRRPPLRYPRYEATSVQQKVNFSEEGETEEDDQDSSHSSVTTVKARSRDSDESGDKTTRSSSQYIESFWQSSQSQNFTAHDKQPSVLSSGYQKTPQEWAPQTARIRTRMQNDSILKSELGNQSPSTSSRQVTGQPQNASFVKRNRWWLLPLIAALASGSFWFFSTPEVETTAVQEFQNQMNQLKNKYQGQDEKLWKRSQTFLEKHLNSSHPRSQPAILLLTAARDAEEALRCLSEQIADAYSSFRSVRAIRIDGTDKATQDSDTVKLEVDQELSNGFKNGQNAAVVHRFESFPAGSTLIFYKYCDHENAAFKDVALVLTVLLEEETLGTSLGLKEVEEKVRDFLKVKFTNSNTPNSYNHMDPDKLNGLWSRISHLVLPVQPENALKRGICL
# [10] = molecular target: Alpha-bungarotoxin (Bungarus multicinctus) (UniProt P60615); test: compounds binding labelled alpha-BTX control protein – biochemical, small-molecule microarray, Alexa647 label, 635/667 nm fluorescence, artefact control for SMM control protein annotation, profiling panel (AID 1117); details: alpha-BTX-A647 binding fluorescence, higher = more signal
# Alpha-bungarotoxin (Bungarus multicinctus), sequence (P60615 whole entry, looked up): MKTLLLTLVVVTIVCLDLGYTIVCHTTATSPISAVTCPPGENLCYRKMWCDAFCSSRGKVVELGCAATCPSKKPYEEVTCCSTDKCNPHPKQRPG
# Albumin (Bos taurus) = Albumin (Bos taurus) (UniProt P02769); test: compounds binding labelled BSA control protein – biochemical, small-molecule microarray, Alexa647 label, 635/667 nm fluorescence, artefact control for SMM control protein annotation, profiling panel (AID 1118); details: BSA-A647 binding, fluorescence 635 nm, higher = more signal;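 note: score merges 667 nm emission intensity and signal-to-noise per printed compound spot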
# Albumin (Bos taurus), sequence (P02769 whole entry, looked up): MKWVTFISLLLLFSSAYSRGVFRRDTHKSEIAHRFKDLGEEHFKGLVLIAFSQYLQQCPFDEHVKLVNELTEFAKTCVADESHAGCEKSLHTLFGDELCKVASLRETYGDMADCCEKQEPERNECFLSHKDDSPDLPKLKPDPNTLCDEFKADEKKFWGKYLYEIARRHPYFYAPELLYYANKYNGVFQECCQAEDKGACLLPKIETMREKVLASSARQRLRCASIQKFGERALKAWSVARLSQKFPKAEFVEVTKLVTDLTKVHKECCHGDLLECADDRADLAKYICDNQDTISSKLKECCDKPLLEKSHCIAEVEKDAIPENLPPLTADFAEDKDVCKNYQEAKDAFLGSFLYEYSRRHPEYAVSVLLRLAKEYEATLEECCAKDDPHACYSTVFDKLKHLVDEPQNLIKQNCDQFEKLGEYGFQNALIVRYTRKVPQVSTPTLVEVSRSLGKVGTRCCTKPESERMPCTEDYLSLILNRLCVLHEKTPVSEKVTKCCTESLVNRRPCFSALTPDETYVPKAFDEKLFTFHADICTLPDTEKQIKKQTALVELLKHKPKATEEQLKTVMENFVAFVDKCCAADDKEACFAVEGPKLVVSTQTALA
# [11] = probe aXIP binding to arrayed compounds – biochemical, NeuroSMM set, 635/667 nm fluorescence, primary screen (AID 1119); details: small-molecule microarray, higher = more signal, called active from +8 up or from −8 down;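 note: probe is the protein aXip251-270 applied at 1 µg/mL to compound-printed slides; binding of probe to printed compounds measured as 667 nm fluorescence plus signal to noise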
# [12] = probe aNOTCH3 binding on compound microarray – biochemical, small-molecule microarray, 635/667 nm fluorescence, primary screen (AID 1120); details: higher = more signal;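 note: probe is a biotin-tagged antibody raised against NOTCH3 rather than NOTCH3 protein; score merges spot fluorescence near 667 nm with spot signal to noise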
# [13] = probe aNOTCH2 binding on compound microarray – biochemical, small-molecule microarray, 635/667 nm fluorescence, primary screen (AID 1121); details: higher = more signal;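 note: score merges feature fluorescence read at 667 nm with its signal to noise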
# [14] = molecular target: Carbonic anhydrase 2 (Homo sapiens) (UniProt P00918); test: compounds binding carbonic anhydrase 2 – biochemical, small-molecule microarray, Alexa647-labelled CAII, profiling panel (AID 1122); details: CAII-A647 binding fluorescence, higher = more signal
# [15] = COS7 lysate on small-molecule microarray, probe aHis, 635 nm (AID 1123); details: COS7 cell lysate, fluorescence, higher = more signal;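 note: z-score combines 667nm fluorescence intensity with signal-to-noise per printed compound spot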
# [16] = probe aLAP1 signal on lysate-treated microarray – cell lysate, small-molecule microarray, COS7 lysate, primary screen (AID 1124); details: probe aLAP1, fluorescence, higher = more signal;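 note: lysate comes from COS7 cells expressing LAP1 and is applied at 0.3 µg/mL; score merges spot fluorescence near 667 nm with signal-to-noise over triplicate slides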
# Sam68 (KHDRBS1) = test: compounds binding KHDRBS1 protein – biochemical, small-molecule microarray, 635 nm fluorescence, primary screen (AID 1125); details: higher = more signal;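 note: score merges 667 nm channel intensity with signal to noise over triplicate slides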
# [17] = test system: Chordin-like protein 2 (CHRDL2); test: compounds binding chordin-like 2 – biochemical, small-molecule microarray, 635 nm fluorescence, primary screen (AID 1126); details: fluorescence 635 nm, higher = more signal;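 note: printed compound slides probed with Chrdl2 protein at 4 µg/mL for 1 h at 4 C; score merges 667 nm emission intensity with signal to noise over three replicate slides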
# [18] = molecular target: Concanavalin-A (Canavalia ensiformis) (UniProt P02866); test: compounds binding concanavalin A lectin – biochemical, small-molecule microarray, Alexa647 label, 635 nm, artefact control for SMM control protein annotation, primary screen (AID 1127); details: ConA-A647 binding fluorescence, higher = more signal;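 note: z combines 667 nm emission intensity with signal-to-noise across three replicate slides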
# Concanavalin-A (Canavalia ensiformis), sequence (P02866 whole entry, looked up): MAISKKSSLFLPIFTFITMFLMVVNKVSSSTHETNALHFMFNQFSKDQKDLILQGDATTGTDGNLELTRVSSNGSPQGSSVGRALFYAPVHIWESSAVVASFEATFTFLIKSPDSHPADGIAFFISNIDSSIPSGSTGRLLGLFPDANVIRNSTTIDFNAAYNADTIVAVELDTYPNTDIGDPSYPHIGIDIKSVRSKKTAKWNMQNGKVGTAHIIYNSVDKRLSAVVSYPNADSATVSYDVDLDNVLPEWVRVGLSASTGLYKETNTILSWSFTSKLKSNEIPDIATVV
SMILES,composite z-score [1],z-score [2],composite z-score [3],composite z-score [4],composite z-score [5],composite z-score [6],composite z-score [7],composite z-score [8],composite z-score [9],composite z-score [10],composite z-score (Albumin (Bos taurus)),composite Z-score [11],composite z-score [12],composite z-score [13],composite z-score [14],composite z-score [15],composite z-score [16],composite z-score (Sam68 (KHDRBS1)),composite z-score [17],composite z-score [18]
O=C1CSC(c2cccc([N+](=O)[O-])c2)N1c1ccccc1 (stereo not given),0.551,-1.16,0.688,0.331,-0.071,-0.135,-0.221,-0.073,0.273,0.163,0.0623,0.0045 (inactive),-0.0647,-0.172,0.153,0.523,0.537,0.557,0.286,0.612
NC(=O)[C@@H]1[C@H]2C(=O)O[C@H](c3ccccc3)[C@H](c3ccccc3)N2[C@H](c2ccccc2OCCO)[C@@]12C(=O)Nc1ccc(C#CCCO)cc12,0.42,-1.02,-0.388,0.613,0.154,-0.226,-0.221,-0.139,0.0571,1.18,0.59,-0.309 (inactive),-0.218,-0.147,0.71,0.663,0.148,0.13,-0.68,1.18
C=CCOc1ccc([C@@H]2CC=C(C(=O)OCC)[C@H](c3cccc(Br)c3)N2S(=O)(=O)c2ccc(C)cc2)cc1,-1.07,-1.12,0.179,1.95,0.943,-0.0944,-0.107,-0.54,0.644,1.2,0.64,0.0809 (inactive),0.032,-0.0784,-0.125,0.491,0.11,0.099,0.314,0.709
COc1cc(C(O)C2C=CC3C(=O)NC(=O)C3N2Nc2ccc(Cl)cc2Cl)cc(OC)c1OC (stereo not given),1.44,0.221,-0.118,2.03,0.866,0.0809,-0.0243,1.22,1.22,0.877,0.254,-0.762 (inactive),0.454,0.0956,0.752,2.99,0.115,0.79,-0.0696,1.05
COCC1=C([C@H](O)CCc2ccccc2)[C@H](CO)[C@@H]2C(=O)N(C)C(=O)[C@@H]2C1,-0.121,0.216,0.394,-0.205,-0.783,-0.104,-0.164,-0.172,0.478,-0.152,0.218,-0.222 (inactive),0.0893,-0.0502,0.426,-0.0175,0.0165,0.322,0.758,-0.0605
COC(=O)C(CC#Cc1ccc2c(c1)[C@]1(C(=O)N2)[C@H](c2ccc(O)cc2)N2[C@H](c3ccccc3)[C@H](c3ccccc3)OC(=O)[C@H]2[C@@H]1C(=O)O)C(=O)OC,0.69,-0.76,0.029,0.351,0.0474,-0.175,-0.206,-0.124,-0.347,0.33,0.587,0.877 (inactive),0.18,-0.0891,0.766,1.07,0.308,0.318,-0.3,0.819
